# From the supplement of paper PMC6555819
# Key:
# Experiment in all cases: PBM binding z-score (relative to random genomic background probes); higher = stronger binding; sequences stand for … in GC…GCGATTGACAGCGTAGAATGAAGG
# [1] = tested on: PPARg:RXRa DBDmut IVT, anti-RXR (DBD mutation: RXRa K156A/R161A, NR concentration 270 nM, RXRa partner concentration 90 nM)
# Procedure, shortened: (§1)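 Scanned fluorescence from custom Agilent 4×180K protein-binding microarrays was regression-normalized. Binding z-scores use random background probes as reference. Ligand-free nuclear receptor dimers were incubated on the arrays for 1 h and detected with antibodies against each partner (one per run).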
# [2] = tested on: PPARg:RXRa IVT, anti-PPARg (NR concentration 270 nM, RXRa partner concentration 90 nM)
# Procedure, shortened: as §1
# [3] = tested on: PPARg DBDmut:RXRa IVT, anti-PPARg (DBD mutation: PPARg1 K132A/R137A, NR concentration 270 nM, RXRa partner concentration 90 nM)
# Procedure, shortened: as §1
# [4] = tested on: PPARg DBDmut IVT, anti-PPARg (DBD mutation: PPARg1 K132A/R137A, NR concentration 270 nM)
# Procedure, shortened: as §1
# [5] = tested on: PPARg homodimer (NR concentration 180 nM)
# Procedure, shortened: as §1
# [6] = tested on: PXR:RXRa (NR concentration 270 nM, RXRa partner concentration 90 nM)
# Procedure, shortened: as §1
# [7] = tested on: PXR homodimer (NR concentration 270 nM)
# Procedure, shortened: as §1
# [8] = tested on: RARa:RXR (NR concentration 270 nM, RXRa partner concentration 90 nM)
# Procedure, shortened: as §1
# [9] = tested on: RARa homodimer (NR concentration 270 nM)
# Procedure, shortened: as §1
# [10] = tested on: RARb:RXRa (NR concentration 270 nM, RXRa partner concentration 90 nM)
# Procedure, shortened: as §1
Sequence,PBM binding z-score [1],PBM binding z-score [2],PBM binding z-score [3],PBM binding z-score [4],PBM binding z-score [5],PBM binding z-score [6],PBM binding z-score [7],PBM binding z-score [8],PBM binding z-score [9],PBM binding z-score [10]
CCAGACAGGTGAGAATGTAACTCAGCCTCGATTA,0.965,0.029,-1.25,0.0266,0.565,-0.276,0.0874,-0.141,1.11,0.234
GCGACTGGGGCATCAGCAGGGTACCATAACTTAA,3.75,2.79,-0.747,-0.946,-0.494,-0.289,-0.457,-0.268,-1.05,0.517
CCTGCTAGGCCATGGTCAGCTAATCTACAGTATG,1.36,0.103,-0.241,-1.56,-0.736,-0.665,-0.705,-0.631,-0.715,0.929
CCTTACGGGTCACTCCAGGTTATACCATCGGAGT,2.28,3.61,0.661,-0.4,1.69,5,0.455,3.74,0.133,3.68
CTACCAAGGTGAACAGGGTCGTTGATTACTATTC,1.92,2.88,0.525,0.178,0.785,1.89,0.796,2.11,0.321,1.75
ATCTCTAGGTAAGACTCTGTTCAGTGAAGAACGC,2.14,1.19,0.717,0.753,0.889,-0.0649,0.53,0.421,1.18,0.151
GCCATTAGTTGAAAGGGCAACCGAATGATTCTCG,0.352,0.947,0.187,-0.306,0.971,0.706,0.067,1.4,-0.15,2.21
GCTGCTAGGTCAGGTTAGTCAGCTAACGGGTACG,2.9,2.42,-0.896,-1.02,0.349,0.128,-0.498,0.677,-0.907,3.29
AGTCCAAGTTCAGGACGAGGTAACGTAAAGCACG,-0.641,0.15,-0.559,-0.0596,0.572,1.93,0.749,1.34,-0.0097,2.56
TCGAGTAGGTTAGTCGGGGCATTCGGCCAACATA,1.74,2.04,-1.62,-1.17,0.0341,0.113,0.177,0.065,-0.901,0.58
AGAACGAGGGTACGCTGAGTTGATAGCAGAGTAG,1.48,0.725,0.215,0.0529,-0.458,0.223,0.15,-0.0408,-0.807,0.364
CAAACTAGGTCAAGAGGACAAAGTCCGCTTCCCG,8.17,8.27,2.16,2.91,1.84,1.37,0.291,2.12,0.947,4.37
AGAATGAGGGTATTAAGATCAGGGAATTGCGGTC,1.71,0.923,0.443,0.824,0.506,0.0196,0.451,0.253,0.44,0.4
ACAGACAGGTGAGTCAAGGTAACTCAGCTGGACG,0.393,0.646,-0.696,-0.663,-0.248,0.238,-0.645,0.569,-0.253,0.669
CCTTACAGGTCACTGACAGGTTATAGCATTTGGA,4.62,4.34,1.33,1.38,3.27,3.86,0.606,4.73,2.15,4.67
ATATGTAGGTTAGCTGGGGTTATTCAGACTAGGC,6.78,6.18,3.12,2.79,1.88,4.02,0.969,3.11,1.26,1.38
GGAACGAGGGCAAAGTTGGTAGCATCTGTCGACG,4.05,3.9,0.127,-0.27,0.782,0.589,-0.136,0.765,-0.548,2.31
CGTACTAGGTCATTGACAGGACAGTGAATAGTAA,7.67,7.54,3.72,3.85,3.05,1.64,0.269,2.54,0.282,3.67
CCTAATGGGCCATCAGGTCATTGATATCAACGTT,3.13,3.41,-0.226,0.112,1.81,1.84,0.78,2.18,0.44,2.15
CCTATTTGGTCAGGAGGTCACACACCGGATATGA,1.91,3.3,1.63,0.887,3.54,4.35,1.72,4.86,2.56,3.94
ATCGAAAGGTCGTGAGGTGGGTATACAGAAAGGC,-0.234,1.94,0.885,1.49,3.69,3.36,0.721,4.17,1.39,4.05
CTACCAACGTGAACAAGGTCGTTGATTACTATTC,0.278,0.249,0.577,1.06,0.913,1.72,1,1.4,0.795,0.631
CCTATTAGTTGTCCATAAGGGCAACCGAAGCTCG,0.332,0.804,0.706,1.02,1.69,0.563,0.996,1.1,2.11,1.44
